# Screening results from PubChem.
# CYP2C19 activ = human CYP2C19 activators, primary screen, biochemical, luminescence; Cytochrome P450 2C19 (Homo sapiens), P33261; recombinant CYP2C19, luciferin-H EGE luminescence; active compounds read high; 0 = fully inhibited enzyme, 1 = untreated enzyme; activation factor at 5 µM; 96,000 tested, under 10 active; AID 1025, 2008;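 active = activation factor of at least 2 at 5 µM in the primary screen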
# CYP2C19 inh = blockers of cytochrome P450 2C19 activity – biochemical, luminescence, ADME assay, primary screen | P33261 | CYP2C19 Supersomes, luciferin-H EGE luminescence, 30 min | inhibition, % at 5 µM | actives 21% (n = 96,000);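 active = CYP2C19 inhibition above a set limit at 5 µM in the primary screen, cut at about 50% in these data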
# CYP2C9 inh = blockers of cytochrome P450 2C9 activity – biochemical, luminescence, ADME assay, primary screen; CYP2C9 Supersomes, luciferin-H conversion; AID 777, 2007; actives 20% (n = 96,000); inhibition, % at 5 µM; P11712;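 active = blocking of liver enzyme CYP2C9 beyond about 50% at 5 µM, limit read from the data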
# Target sequence (P11712 whole entry, looked up): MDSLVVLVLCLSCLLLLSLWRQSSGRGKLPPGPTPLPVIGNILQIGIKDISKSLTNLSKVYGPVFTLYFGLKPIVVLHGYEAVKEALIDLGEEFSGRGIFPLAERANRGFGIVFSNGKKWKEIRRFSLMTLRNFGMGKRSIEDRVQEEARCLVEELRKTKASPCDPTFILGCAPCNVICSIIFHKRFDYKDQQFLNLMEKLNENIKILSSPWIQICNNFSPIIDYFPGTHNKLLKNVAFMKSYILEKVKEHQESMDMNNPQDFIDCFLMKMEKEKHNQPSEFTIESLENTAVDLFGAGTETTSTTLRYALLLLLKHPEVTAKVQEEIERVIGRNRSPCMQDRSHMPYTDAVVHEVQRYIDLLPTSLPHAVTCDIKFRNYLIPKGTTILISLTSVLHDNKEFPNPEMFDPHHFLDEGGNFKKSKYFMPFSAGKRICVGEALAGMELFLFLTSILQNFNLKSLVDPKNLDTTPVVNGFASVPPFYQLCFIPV
# Measles CPE = compounds protecting cells from measles virus cytopathic effect, primary screen, measles RdRp inhibitor project, single point, MLSMR library, absorbance; Measles virus-infected cells, CPE protection; protection (pct of control), % at 4 µM; actives 1.5% (n = 140,000); AID 841, 2007; in the data active = protection mostly above about 24%, no sharp cut-off; inactive = mostly below about 26%
# CYP2C9 activ = human CYP2C9 activators, primary screen, biochemical, luminescence. AID 1024, 2008. actives 1.4% (n = 96,000). activation factor at 5 µM. Cytochrome P450 2C9 (Homo sapiens), P11712. recombinant CYP2C9, luciferin-H conversion; active compounds read high; factor 1 = untreated enzyme, 0 = blocked;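 active = activation factor of 2 or more for CYP2C9 at a 5 µM dose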
# Hits are given with their value; 0 = inactive; - = no result shown. Only some compounds are listed: those with a hit (about 22% of all), similar ones and a draw of the others.
SMILES,CYP2C19 activ,CYP2C19 inh,CYP2C9 inh,Measles CPE,CYP2C9 activ
Nc1cc(C(=O)OCC(=O)NCc2ccco2)ccc1Cl,0,59.5,0,0,0
COc1cc2oc3ccccc3c2cc1N(CC(=O)N(C)C)S(=O)(=O)c1ccc(C)cc1,0,0,63,0,0
CCOc1cc2[nH]c(=S)n(CCCCC(=O)NCc3ccco3)c(=O)c2cc1OCC,0,0,72.2,0,0
O=C(Cc1cn2ccsc2n1)NCCc1ccc(F)cc1,0,71.5,0,0,0
Nn1c(SCc2csc(-c3ccccc3)n2)nnc1-c1cccs1,0,0,0,0,0
OCCN1CCN(CC(O)COc2ccc3ccccc3c2)CC1 (configuration not stated),0,0,0,0,0
COc1cccc(CNC(=O)Cn2cccc2)c1,0,0,0,0,0
COc1ccccc1Nc1nnc(C)c(=O)[nH]1,0,0,0,0,0
CCCNC(=O)CC1C(=O)N(Cc2ccccc2)C(C)c2nc3ccccc3n21 (configuration not stated),0,67.3,0,0,0
O=C(O)CCCC(=O)Nc1c(F)c(F)c(F)c(F)c1F,0,0,0,0,0
CCOc1ccccc1Nc1nnc(C)c(=O)[nH]1,0,0,0,60,0
COc1ccc2nc(NC(=O)CSc3nc(C)cc(C)n3)sc2c1,0,90,84,0,0
NNC(=O)Cn1c(SCc2ccccc2)nc2ccccc21,0,95.8,0,0,0
Cc1cc(S(=O)(=O)N2CCN(c3c(C)cccc3C)CC2)ccc1F,0,97,98,0,0
CCOP(=O)(c1ccc(N(C)C)cc1)C(O)c1cc(OC)c(OC)c(OC)c1 (configuration not stated),0,0,0,0,0
CCOP(=O)(c1c(F)c(F)c(F)c(F)c1F)C1(O)CCCCC1 (configuration not stated),0,0,0,0,0
CCCn1c(SCc2ccccn2)nc2c1c(=O)n(C)c(=O)n2C,0,0,0,0,0
CCCC(NC(=O)CCl)c1ccccc1 (configuration not stated),-,-,-,0,-
Nc1nc(CN2CCCCCC2)nc(Nc2ccccc2)n1,0,0,0,0,0
COC(=O)c1sc2ncccc2c1OCc1ccccc1Cl,0,0,0,0,0
Clc1ccc(CNC2CCCC2)cc1,0,78,0,0,0
Cc1ccccc1OCCNc1cc(N2CCN(CCO)CC2)ccc1[N+](=O)[O-],-,-,-,0,-
C=CCN=C(NC#N)SCCc1ccccc1,0,93.3,51.6,0,0
Cn1c(=O)c2c(nc(NCc3ccccc3)n2CC(=O)NCc2ccccc2)n(C)c1=O,0,0,0,0,0
C=CCN=C(NC#N)SCC(=O)NC(C)(C)C,0,0,0,0,0
SMILES,CYP2C19 activ,CYP2C19 inh,CYP2C9 inh,Measles CPE,CYP2C9 activ
CC(=O)COc1ccc2c3c(c(=O)oc2c1)CCCC3,0,64,0,0,0
COc1ccc(-c2ncc3ccccn23)cc1,0,62,0,0,0
CCOc1ccc2[nH]c(=O)c(C(c3nnnn3Cc3ccco3)N3CCCC(C)C3)cc2c1 (configuration not stated),0,96,79,0,0
CCOC(=O)Cc1c(C)nc2c(-c3cccc(Br)c3)c[nH]n2c1=O,0,0,74,0,0
CS(=O)(=O)N1CCc2cc(-c3csc(NC(=O)Cc4cccs4)n3)ccc21,0,90,83,101,0
CC(=O)c1cccc(S(=O)(=O)N2CCN(c3nc4cc(C)cc(C)c4cc3C#N)CC2)c1,0,58,67,0,0
O=C(CCNc1ccc(F)cc1)c1ccco1,0,65,0,0,0
CC1(C)Cc2c(C#N)c(N3CCN(C(=O)c4ccccc4)CC3)nc(Cc3ccccc3)c2CO1,0,0,98.5,0,0
Cn1nnnc1SCC(=O)c1cccs1,0,0,0,0,0
O=C(NCCc1ccc(F)cc1)c1cccs1,-,-,-,0,-
COc1cc(NC(=O)c2cc3sccc3n2C)cc(OC)c1,0,86,80,0,0
O=C(/C=C/c1cccs1)NC(=S)NNC(=O)Cc1cccs1,-,-,-,0,-
CCOc1ccc(-n2c(SCC)nc3c(c2=O)SCC3)cc1,0,0,0,0,0
CC(C)C[C@H](N)c1nnc(S(=O)(=O)Cc2cccc(F)c2)o1,0,0,0,0,0
CCOC(=O)c1c(NC(=O)c2nn(CC)cc2Br)c(C#N)cn1-c1ccccc1,0,75.4,0,0,0
COc1ccc(C(=O)OCCN=C2NS(=O)(=O)c3ccccc32)cc1OC,0,0,0,0,0
COc1cc(/C(C)=N/Nc2ccc(C(=O)O)cc2)cc(OC)c1OC,-,-,-,0,-
C/C=C/c1ccc(OCCOc2cc(C=O)ccc2OC)c(OC)c1,-,-,-,0,-
CSc1ccccc1NS(=O)(=O)c1ccccc1,0,87.3,0,0,4.6
O=S(=O)(Nc1ccc(S(=O)(=O)Nc2cccc3ccccc23)cc1)c1ccccc1,0,83,90,0,0
CCOc1ccc(N(C(C)C(=O)NCc2ccco2)S(C)(=O)=O)cc1 (configuration not stated),0,78,54,0,0
COc1ccc(NC(=O)c2cc(-c3cc(C)cc(C)c3O)n[nH]2)cc1Cl,0,0,0,0,0
Cc1ccc(NC(=S)N(Cc2cccs2)Cc2cc3cc(C)ccc3[nH]c2=O)cc1,-,-,-,0,-
COc1ccccc1NC(=O)CNS(=O)(=O)c1ccccc1,0,96,0,0,0
COc1ccc(-n2c(=O)cc(N3CCN(c4ccccc4F)CC3)[nH]c2=O)cc1,0,0,0,0,0
SMILES,CYP2C19 activ,CYP2C19 inh,CYP2C9 inh,Measles CPE,CYP2C9 activ
Cn1c(N2CCOCC2)c(/C=N/OC(=O)c2ccc(F)cc2)c2ccccc21,0,0,56,0,0
CCn1cc(Br)c(C(=O)Nc2cccc(Cl)c2)n1,0,93.5,66.5,0,0
CC(=O)c1nc(N2C(=O)CC(Cc3ccc(C)cc3)C2=O)sc1C (configuration not stated),-,-,-,0,-
CCOC(=O)c1nsnc1NCCSC(=N)N,-,-,-,0,-
CCOC(=O)c1cc2c(c(CSc3nc4ccccc4c(=O)n3Cc3ccco3)c1)OCOC2,0,0,67,0,0
COc1ccc(S(=O)(=O)Nc2ccccc2C(=O)NCc2ccco2)cc1Br,0,0,51,0,0
O=C(Nc1ccncc1)Nc1ccc(F)cc1F,0,97.0,82.8,0,0
